The text below walks through data of PubChem BioAssay (NCI).

This is part of a sample that, as a whole, favours compounds with a hit. Of some 83,000 tested, about 20% had one in any assay.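 Method: cells in 96-well plates; compound added at one concentration; 48 h incubation; percent growth measured; values under 10 scored active.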 The source made the active and inactive calls.

The subject of the assay is MCF7 breast. The assay can be described thus: NCI-60 one-dose screen, 48 h (100 = growth as untreated, 0 = no growth, -100 = all killed). To be noted: 10 µM unless noted.
For the molecule `Cc1ccc(C(SCC(N)C(=O)O)(c2ccccc2)c2ccc(C)cc2)cc1` (stereo not given), the growth was 12.3% (inactive). Under `Cc1cc(Nc2ccc(C)c(Cl)c2)n2nc(C(F)(F)F)nc2n1` stands 77.9% (inactive). Under `COc1ccccc1NS(=O)(=O)c1ccc2oc(SC(C)C)nc2c1` stands 82.3% (inactive); under `CCN1CCN(c2nc(NCCCNc3ccnc4cc(Cl)ccc34)c3ccccc3n2)CC1`, 23.2% (inactive).

For `CCc1nnc(CNc2ccc(Cl)cc2)o1`, the growth was 91.3% (inactive). Under `CCOC(=O)c1c(C)oc2ncnc(N3CCN(C(=S)Nc4ccccc4)CC3)c12` stands 93.1% (inactive). Under `C=C1c2nc3ccccc3n2C=C(c2cccc(Cl)c2)N1Cc1ccc(OC)cc1` stands 4.64% (active); under `COc1ccc(/C=C/C(=O)c2ccc(O)c(CN3CCN(c4cc5c(cc4F)c(=O)c(C(=O)O)cn5C4CC4)CC3)c2)cc1`, 8.68% (active); under `O=C1NC(=Nc2ccc(O)cc2)S/C1=C\c1cccc(Cl)c1`, 18.6% (inactive). Under `N#Cc1c(-c2ccc(Cl)cc2)nc(N/N=C/c2cccc(Br)c2)nc1N1CCOCC1` stands 72.5% (inactive); under `COc1ccc(N=Nc2nccs2)c(O)c1`, 20.4% (inactive); under `O=C1/C(=C/C(Cl)=C/c2ccccc2)SC(=S)N1CCc1ccc(O)cc1`, 26.4% (inactive).

On to `COc1cc(/C=C/C(=O)c2cccnc2Nc2ccc(F)cc2)cc(OC)c1OC`, for which the growth was 8.82% (active). Next, `O=C1Nc2ccc(Br)cc2C12Oc1ccccc1C1CC(c3ccc(F)cc3)=NN12` (stereo not given): 83.5% (inactive); `CSc1nc(Nc2cccc(NC(=O)CCl)c2)c(C#N)c(-c2cccc([N+](=O)[O-])c2)n1`: 0% (active).
